Data taken from PubChem BioAssay (Tox21).
Results filed as inconclusive are left out. The source made the active and inactive calls. Unless noted, the call rests on the fitted dose curve; in most records, active means well fitted curve in the direction sought with a large enough effect in the repeat runs; inconclusive means weak or mixed curves; inactive means no such curve, though single readings can be large; an effect the other way counts as inactive or inconclusive.

Tests used:
[1] = target: Thyrotropin receptor (Homo sapiens) (UniProt P16473); assay: qHTS assay to identify small molecule antagonists of the thyroid stimulating hormone receptor (TSHR) signaling pathway (AID 1259385; calls by dose curve; further: nearly all actives have a fitted effect of over 20% in size)
Chain of Thyrotropin receptor (Homo sapiens) (P16473 whole entry, looked up): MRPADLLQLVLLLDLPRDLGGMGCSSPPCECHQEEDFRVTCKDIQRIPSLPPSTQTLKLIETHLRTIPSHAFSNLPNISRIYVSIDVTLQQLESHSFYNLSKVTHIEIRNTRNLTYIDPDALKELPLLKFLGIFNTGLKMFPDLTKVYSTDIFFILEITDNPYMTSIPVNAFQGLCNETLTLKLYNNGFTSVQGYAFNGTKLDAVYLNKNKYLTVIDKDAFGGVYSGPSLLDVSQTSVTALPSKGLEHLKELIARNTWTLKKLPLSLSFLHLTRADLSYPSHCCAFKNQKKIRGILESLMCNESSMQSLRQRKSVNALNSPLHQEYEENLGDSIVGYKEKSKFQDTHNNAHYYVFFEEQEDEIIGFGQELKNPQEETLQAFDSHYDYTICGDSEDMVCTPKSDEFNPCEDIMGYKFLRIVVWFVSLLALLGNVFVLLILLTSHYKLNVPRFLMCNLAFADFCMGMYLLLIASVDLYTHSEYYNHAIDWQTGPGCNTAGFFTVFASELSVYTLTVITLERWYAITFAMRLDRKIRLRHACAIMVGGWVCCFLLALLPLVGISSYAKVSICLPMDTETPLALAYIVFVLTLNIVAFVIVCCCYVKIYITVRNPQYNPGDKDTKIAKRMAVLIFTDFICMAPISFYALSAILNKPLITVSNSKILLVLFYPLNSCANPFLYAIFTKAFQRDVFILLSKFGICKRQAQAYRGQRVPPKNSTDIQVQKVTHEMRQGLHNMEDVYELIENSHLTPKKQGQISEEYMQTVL
Outline: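 Antagonist mode: compound-treated TSHR-expressing HEK293 cells were stimulated with 1.5 ng/mL TSH (final) in presence of Ro20-1724 for 30 min at RT. HTRF cAMP detection after 1 h; each compound tested at 15 concentrations, triplicate.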

[2] = qHTS assay to identify small molecule agonists of the estrogen receptor alpha (ER-alpha) signaling pathway in the presence of an antagonist - cell viability counter screen (AID 1259386);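 further: series mostly up to about 92 µM; cells exposed to compounds for 22 h at 37 °C before the viability read; nearly all actives have a fitted effect of over 30% in size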
Outline: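 Cytotoxicity was measured in parallel with the ERE-luciferase agonist screen, in the same wells. The cells were VM7Luc4E2, which endogenously express ER-alpha, and treatment was with compounds plus 10.0nM ICI-182,780 for 22hr.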

[3] = target: Progesterone receptor (Homo sapiens) (UniProt P06401); assay: qHTS assay to identify small molecule agonists of the progesterone receptor (PR) signaling pathway (AID 1346784; calls by dose curve; further: nearly all actives have a fitted effect of over 30% in size)
Chain of Progesterone receptor (Homo sapiens) (P06401 whole entry, looked up): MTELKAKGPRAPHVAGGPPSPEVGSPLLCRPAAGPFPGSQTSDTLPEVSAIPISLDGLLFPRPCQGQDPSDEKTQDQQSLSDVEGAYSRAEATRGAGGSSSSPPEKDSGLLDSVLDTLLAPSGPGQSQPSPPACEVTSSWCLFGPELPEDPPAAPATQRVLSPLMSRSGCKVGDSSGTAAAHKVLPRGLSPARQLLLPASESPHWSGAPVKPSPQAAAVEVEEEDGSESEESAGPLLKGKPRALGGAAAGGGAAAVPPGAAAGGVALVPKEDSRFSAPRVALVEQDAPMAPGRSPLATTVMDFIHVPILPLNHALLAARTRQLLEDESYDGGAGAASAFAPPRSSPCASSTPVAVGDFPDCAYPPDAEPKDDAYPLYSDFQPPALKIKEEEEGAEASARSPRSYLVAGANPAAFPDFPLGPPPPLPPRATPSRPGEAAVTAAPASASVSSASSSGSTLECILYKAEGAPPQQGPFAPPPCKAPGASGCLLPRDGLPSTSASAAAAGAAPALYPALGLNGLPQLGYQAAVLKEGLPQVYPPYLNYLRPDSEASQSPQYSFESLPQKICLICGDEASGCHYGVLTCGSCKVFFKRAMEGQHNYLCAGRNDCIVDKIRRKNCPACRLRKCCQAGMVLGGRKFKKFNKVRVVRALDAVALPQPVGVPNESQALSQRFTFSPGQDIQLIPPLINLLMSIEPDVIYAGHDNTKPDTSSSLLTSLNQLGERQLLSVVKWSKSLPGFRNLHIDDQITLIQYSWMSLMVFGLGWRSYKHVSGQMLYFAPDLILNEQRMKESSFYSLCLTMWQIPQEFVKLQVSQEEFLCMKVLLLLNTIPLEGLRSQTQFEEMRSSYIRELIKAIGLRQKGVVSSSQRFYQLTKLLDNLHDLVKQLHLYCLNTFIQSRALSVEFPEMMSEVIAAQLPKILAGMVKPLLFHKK
Outline: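 PR-UAS-bla HEK 293T cells carrying a UAS-driven beta-lactamase reporter were seeded in medium with 2% charcoal-stripped FBS, preincubated 6 hr at 37C, then exposed to compounds in DMSO for 16 hr; agonism was read by LiveBLAzer B/G FRET fluorescence.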

[4] = target: Progesterone receptor (Homo sapiens) (UniProt P06401); assay: qHTS assay to identify small molecule antagonists of the progesterone receptor (PR) signaling pathway (AID 1346795; active means well fitted inhibition curve with a large enough effect in the signal ratio in the repeat runs, not every such curve was filed as active; the % refers to the signal ratio)
Outline: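 PR-UAS-bla HEK293T cells carrying a UAS-driven beta-lactamase reporter were plated in medium with 2% charcoal-stripped FBS and rested 6 hr at 37C. Compounds were added with 1 nM R5020 (final) for 16 hr, then FRET substrate loaded 2 hr at room temperature.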

[5] = qHTS assay to identify small molecule antagonists of the progesterone receptor (PR) signaling pathway - cell viability counter screen (AID 1346798); further: series mostly up to about 92 µM; nearly all actives have a fitted effect of over 50% in size
Outline: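 PR-UAS-bla HEK293T cells in medium with 2% charcoal-stripped FBS were treated with compounds plus R5020 for 16 hr at 37C. Cell viability was then read by CellTiter-Glo luminescence after 30 min at room temperature in the same wells.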

[6] = qHTS assay to identify small molecule antagonists of the TGF-beta/Smad signaling pathway - cell viability counter screen (AID 1346824); further: nearly all actives have a fitted effect of over 50% in size
Outline: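 Cytotoxicity counter-screen run in the same wells as the beta-lactamase Smad reporter read: CellTiter-Glo luminescence after 30 min at room temperature. HEK 293T SBE-bla cells had 5 hr compound exposure at 37 C with TGF-beta1 (0.25 ng/mL stock).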

[7] = qHTS assay to identify small molecule agonists of the TGF-beta/Smad signaling pathway - cell viability counter screen (AID 1346829); further: top concentration of the series differs between compounds; nearly all actives have a fitted effect of over 45% in size
Outline: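 Here the cytotoxicity of library compounds is measured in SBE-bla HEK 293T cells treated for 5 hr, using CellTiter-Glo added to wells already read for the beta-lactamase reporter.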

[8] = qHTS assay to identify small molecule agonists of the TGF-beta/Smad signaling pathway (AID 1346859; active means well fitted activation curve with a large enough effect in the signal ratio in the repeat runs, not every such curve was filed as active; the % refers to the signal ratio; further: series mostly up to about 77 µM)
Outline: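 HEK 293T cells stably carrying a beta-lactamase reporter driven by the Smad binding element were seeded overnight, exposed to DMSO-dissolved compounds for 5 hr at 37 C, 5% CO2, then loaded with FRET substrate for 2 hr at room temperature.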

[9] = target: Thyrotropin-releasing hormone receptor (Homo sapiens) (UniProt P34981); assay: qHTS assay to identify small molecule antagonists of the thyrotropin-releasing hormone receptor (TRHR) signaling pathway (AID 1346877; active means well fitted inhibition curve with a large enough effect in the repeat runs, not every such curve was filed as active; further: series mostly up to about 51 µM)
Chain of Thyrotropin-releasing hormone receptor (Homo sapiens) (P34981 whole entry, looked up): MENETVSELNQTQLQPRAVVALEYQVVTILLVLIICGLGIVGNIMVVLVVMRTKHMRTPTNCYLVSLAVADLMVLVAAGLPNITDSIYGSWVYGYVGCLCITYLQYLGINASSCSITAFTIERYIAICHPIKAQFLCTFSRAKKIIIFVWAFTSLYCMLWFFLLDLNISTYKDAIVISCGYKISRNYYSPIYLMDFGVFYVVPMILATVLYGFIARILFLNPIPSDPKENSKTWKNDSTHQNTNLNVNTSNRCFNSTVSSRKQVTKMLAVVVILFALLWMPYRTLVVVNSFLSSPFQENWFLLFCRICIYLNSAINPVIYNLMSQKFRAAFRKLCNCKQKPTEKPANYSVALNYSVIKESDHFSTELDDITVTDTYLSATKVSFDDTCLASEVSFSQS
Outline: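 Antagonism is measured as suppression of the calcium response to 1 nM TRH in TRHR-HEK293 cells that have been dye-loaded for 2 h at 37 °C after overnight plating. Each compound is tested at 15 concentrations in triplicate.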

[10] = target: Thyrotropin-releasing hormone receptor (Homo sapiens) (UniProt P34981); assay: qHTS assay to identify small molecule agonists of the thyrotropin-releasing hormone receptor (TRHR) signaling pathway (AID 1346891; calls by dose curve; further: series mostly up to about 58 µM)
Outline: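 TRHR-expressing HEK293 cells were plated 18 h at 37 °C/5% CO2, loaded with calcium dye 2 h at 37 °C, then given compound in DMSO; fluorescence was read kinetically for 3 min at 1 s intervals.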

[11] = Human pregnane X receptor (PXR) small molecule agonists, qHTS cell viability counter screen (AID 1346977); further: nearly all actives have a fitted effect of over 50% in size
Outline: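 PXR-Luc HepG2 cells in medium with 5% charcoal-stripped FBS were pre-incubated 5hr, then exposed to compounds for 24hr at 37C. Viability was read in the same wells by CellTiter-Fluor fluorescence, reagent added after 23hr with a 1hr incubation.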

[12] = Caspase-3/7 induction in HepG2 cells by small molecules, qHTS assay (AID 1346978); further: nearly all actives have a fitted effect of over 15% in size
Outline: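 Caspase-3/7 induction was measured by Caspase-Glo 3/7 luminescence (30 min, room temperature) after a 17 hr compound exposure of wild-type HepG2 cells seeded at 2,000 per well and pre-incubated 5 hr.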

[13] = Caspase-3/7 induction in CHO-K1 cells by small molecules, qHTS cell viability counter screen (AID 1346979); further: nearly all actives have a fitted effect of over 35% in size
Outline: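 Wild-type CHO-K1 cells were seeded at 1,500 per well, rested 5hr at 37 C, then exposed to compounds in DMSO. After 16hr, CellTiter-Fluor reagent was added and fluorescence read 1hr later as the viability measure.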

[14] = Caspase-3/7 induction in CHO-K1 cells by small molecules, qHTS assay (AID 1346980); further: nearly all actives have a fitted effect of over 15% in size
Outline: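 Luminescent Caspase-Glo 3/7 read (30min, room temperature) quantified apoptosis induction. Cells were wild-type CHO-K1, treated with compound for 17hr at 37 C and 5% CO2.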

[15] = target: Nuclear receptor subfamily 1 group I member 2 (Homo sapiens) (UniProt O75469); assay: Human pregnane X receptor (PXR) small molecule agonists, qHTS assay (AID 1346982); further: nearly all actives have a fitted effect of over 35% in size
Chain of Nuclear receptor subfamily 1 group I member 2 (Homo sapiens) (O75469 whole entry, looked up): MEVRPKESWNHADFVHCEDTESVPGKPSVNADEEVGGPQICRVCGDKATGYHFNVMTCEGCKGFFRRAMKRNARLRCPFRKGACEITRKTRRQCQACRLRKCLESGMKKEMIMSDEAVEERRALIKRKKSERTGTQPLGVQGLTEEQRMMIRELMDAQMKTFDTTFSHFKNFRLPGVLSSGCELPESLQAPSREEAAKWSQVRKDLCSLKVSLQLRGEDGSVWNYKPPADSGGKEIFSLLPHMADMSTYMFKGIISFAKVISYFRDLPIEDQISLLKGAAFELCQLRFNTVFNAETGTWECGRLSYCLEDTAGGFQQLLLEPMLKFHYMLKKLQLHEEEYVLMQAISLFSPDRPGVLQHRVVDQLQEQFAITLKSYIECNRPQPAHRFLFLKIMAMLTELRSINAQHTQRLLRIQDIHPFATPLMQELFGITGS
Outline: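 Cells: HepG2 stably carrying PXR-Luc. Medium held 5% charcoal-stripped FBS. Compounds in DMSO added after 5 hr plating, incubated 24 hr, then luminescence quantified with ONE-Glo.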

[16] = target: Nuclear receptor subfamily 1 group I member 2 (Rattus norvegicus) (UniProt Q9R1A7); assay: Rat pregnane X receptor (rPXR) activation by small molecules, qHTS assay (AID 1346983); details: rPXR luciferase reporter cells, One-Glo luminescence, 24 h; stronger effect = higher value; further: nearly all actives have a fitted effect of over 20% in size
Chain of Nuclear receptor subfamily 1 group I member 2 (Rattus norvegicus) (Q9R1A7 whole entry, looked up): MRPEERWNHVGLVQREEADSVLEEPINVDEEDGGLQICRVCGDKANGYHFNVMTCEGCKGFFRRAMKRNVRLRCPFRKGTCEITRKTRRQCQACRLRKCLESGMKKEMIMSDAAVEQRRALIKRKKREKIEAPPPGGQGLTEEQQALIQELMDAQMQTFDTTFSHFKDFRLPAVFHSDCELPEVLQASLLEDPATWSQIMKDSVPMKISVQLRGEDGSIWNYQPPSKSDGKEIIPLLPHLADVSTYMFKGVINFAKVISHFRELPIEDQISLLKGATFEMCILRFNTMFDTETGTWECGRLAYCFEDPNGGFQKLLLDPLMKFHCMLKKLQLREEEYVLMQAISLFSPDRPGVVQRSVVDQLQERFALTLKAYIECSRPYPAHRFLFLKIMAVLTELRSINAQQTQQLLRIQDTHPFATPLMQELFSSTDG
Outline: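 Luminescent readout (One-Glo luciferase, 30 min room temperature) followed 24 hr compound treatment at 37 C of rPXR cells plated 2,000 per well and preincubated 5hr; qHTS format with compounds delivered in DMSO.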

[17] = target: Nuclear receptor subfamily 1 group I member 2 (Homo sapiens) (UniProt O75469); assay: CYP3A4 induction through human pregnane X receptor (PXR) by small molecules, qHTS assay (AID 1346984); further: nearly all actives have a fitted effect of over 40% in size
Outline: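 Quantitative HTS in DPX-2 cells, i.e. HepG2 transfected with PXR response element and CYP3A4-promoter luciferase. Compounds in DMSO incubated 24hr at 37C; then P450-Glo CYP3A4 substrate, 3uM final, 3hr; One-Glo luminescence.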

[18] = target: Nuclear receptor subfamily 1 group I member 2 (Homo sapiens) (UniProt O75469); assay: Human pregnane X receptor (PXR) activation by small molecules, qHTS assay (AID 1346985); further: nearly all actives have a fitted effect of over 40% in size
Outline: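 DPX-2 cells (HepG2 co-transfected with a PXR response element and a CYP3A4-promoter luciferase construct) were seeded at 2,000 per well, rested 5 hr at 37C, then exposed to DMSO-dissolved compounds for 24 hr. Activation was read as luciferase luminescence.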

[19] = qHTS assay to identify small molecule agonists of the progesterone receptor (PR) signaling pathway - cell viability counter screen (AID 1346799; calls by dose curve; further: nearly all actives have a fitted effect of over 45% in size)
Outline: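 PR-UAS-bla HEK293T cells, 3,000 per well in medium with 2% charcoal-stripped FBS, were preincubated 6 hr at 37C, then exposed to compounds for 16 hr; viability was read as CellTiter-Glo luminescence after 30 min at room temperature.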

[20] = Caspase-3/7 induction in HepG2 cells by small molecules, qHTS cell viability counter screen (AID 1346981); further: series mostly up to about 92 µM; nearly all actives have a fitted effect of over 30% in size
Outline: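 Cell viability is measured as a cytotoxicity counter screen alongside the Caspase-Glo 3/7 readout in identical wells. Wild-type HepG2 cells are treated with test compounds for 16 hr at 37 C before CellTiter-Fluor addition and a 1-hr incubation.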
On the % scale 0 is the no-effect control and ±100 the full control effect.

CCOc1cc(NC(C)=O)ccc1C(=O)OC
inactive: outcome [1] | Potency [2] | Potency [3] | Potency [4] | Potency [5] | outcome [6] | outcome [7] | outcome [8] | outcome [9] | outcome [10] | Potency [11] | Potency [12] | Potency [13] | outcome [14] | Potency [15] | max activation [16] -4.18% | Potency [17] | Potency [18]

COC(=O)c1ccccc1C(=O)c1ccc(OCCN2CCCCC2)cc1
inactive: outcome [1] | Potency [2] | Potency [3] | Potency [4] | Potency [5] | Potency [19] | outcome [6] | outcome [7] | outcome [8] | outcome [9] | outcome [10] | Potency [12] | Potency [13] | Potency [20] | max activation [16] -0.568% | Potency [18]

O=C(CCNNC(=O)c1ccncc1)NCc1ccccc1
inactive: outcome [1] | Potency [2] | Potency [3] | Potency [4] | Potency [5] | Potency [19] | outcome [6] | outcome [7] | outcome [8] | outcome [9] | outcome [10] | Potency [11] | Potency [12] | outcome [14] | Potency [20] | Potency [15]

NCCN1CCOCC1
inactive: outcome [1] | Potency [2] | Potency [3] | Potency [4] | Potency [5] | outcome [6] | outcome [7] | outcome [8] | outcome [9] | outcome [10] | Potency [11] | Potency [12] | Potency [13] | outcome [14]

O=C(O)c1ccc(Cl)cc1Cl
inactive: outcome [1] | Potency [2] | Potency [3] | Potency [4] | Potency [5] | outcome [6] | outcome [7] | outcome [8] | outcome [9] | outcome [10] | Potency [11] | Potency [12] | Potency [13] | outcome [14] | Potency [15]

CC(C)N(c1ccccc1)C(C)C
inactive: outcome [1] | Potency [2] | Potency [3] | Potency [4] | Potency [5] | Potency [19] | outcome [7] | outcome [8] | Potency [11] | Potency [12] | Potency [13] | outcome [14] | Potency [20] | Potency [15]

COCCOCCOCCOCCO
inactive: outcome [1] | Potency [2] | Potency [3] | Potency [4] | Potency [5] | Potency [19] | outcome [7] | outcome [8] | outcome [9] | outcome [10] | Potency [11] | Potency [12] | Potency [13] | outcome [14] | Potency [20] | Potency [15]

CCn1ccc(NS(=O)(=O)c2ccc(N)cc2)nc1=O
inactive: outcome [1] | Potency [2] | Potency [3] | Potency [4] | Potency [5] | Potency [19] | outcome [6] | outcome [7] | outcome [8] | Potency [11] | Potency [12] | Potency [13] | outcome [14] | Potency [20] | Potency [15]
